This is a sample that favours compounds with a hit; in the whole collection about 3.6% have one here.
mHTT CaM bind: inhibitors of human mutant huntingtin-calmodulin interaction | inhibition, % at 15 µM | AID 1671202 | hit rate 3.6% among 190,000 | P42858 | AlphaScreen His-mHTT/GST-CaM binding, luminescence
Pf apPOL inh: Pf-apPOL DNA polymerase inhibition. hit rate 0.25% among 210,000. Recombinant Pf-apPOL, molecular beacon fluorescence, 1.5 h. inhibition, % at 10 µM. AID 1794808
Hits are given with their value; – = inactive; · = no result given. No stated cut-off is given here; in the data, active means inhibition above about 50%; inactive means the rest.

SMILES | mHTT CaM bind | Pf apPOL inh
Cc1ccc(-c2[nH]c3ccccc3c2C)cc1[N+](=O)[O-] | 64 | –
CCN(Cc1cc(-c2ccc(C)cc2C)on1)C(=O)c1ccc(C)cc1 | – | –
COc1cccc(N2C(=O)C3CCCN3C2c2ccc(C)o2)c1 (stereo not drawn) | – | –
O=S(=O)(Nc1ccc(Cl)cn1)c1ccc2[nH]c3c(c2c1)CCCC3 | 55 | –
CC1(C)CC(=O)C2=C(C1)OC1=C(C(=O)CC(C)(C)C1)C2c1ccccn1 | – | –
Cc1ccc(/C=C2N=C(/C=C/c3ccccc3)OC\2=O)o1 | – | –
O=C(c1cccn2c(=O)c3cc(Cl)ccc3nc12)N1CCc2ccccc2C1 | 62 | –
CC(C)n1c(SCC(=O)Nc2ccc(Cl)cc2)nc2cc(Cl)ccc21 | · | –
C=CCCCC(=O)Nc1ccccc1Br | – | 67.2
COc1cccc(NC(=O)CN2CCN(C3c4ccccc4-c4ccccc43)CC2)c1 | – | –
CCOc1ccc(CN2CCc3nc(N4CCCC4)ncc3C2)cc1OCC | – | –
COc1cccc(CNC(=O)C2=C(C)C(=O)OC23CCCCCC3)c1OC | – | –
O=[N+]([O-])c1cc2c(cc1C1N(Cc3ccccc3)CCN1Cc1ccccc1)OCO2 | 60.0 | –
O=C(CSc1ccc(-c2ccccn2)nn1)Nc1nc2ccccc2s1 | 89 | –
CC(C)c1ccc(OCC(=O)O/N=C(\N)c2ccncc2)c(Br)c1 | – | –
COc1ccc(C)cc1C1=C/C(=C\c2ccc(C)o2)C(=O)O1 | 61 | –
Nc1cc(=O)[nH]c(SCn2nnc3ccccc3c2=O)n1 | – | –
O=C(c1ccoc1)N1CCC(Cc2nnc(-c3ccccc3)o2)CC1 | – | –
O=C1OC(c2cc(F)c(F)cc2Cl)=N/C1=C\c1ccc(F)cc1 | – | –
COc1cc(N)c(C(c2ccc(C)o2)c2ccc(C)o2)cc1OC | – | –
COCCN=C1Nc2ccccc2NC12CCCN(C(=O)c1n[nH]c3ccccc13)C2 (stereo not drawn) | 76 | –
Cc1cc(C)n2nc(CC(=O)NCCc3ccccc3Cl)nc2n1 | – | –
COc1cccc(-c2nc(C3CCN(C(=O)c4ccc(C)c(C)c4)CC3)no2)c1 | – | –
O=C(O)C1CC(=O)N(c2ccc(F)c(Cl)c2)C1 (stereo not drawn) | – | –
O=C(NCc1ccccc1)N1CCC(Nc2cccnc2)C1 (stereo not drawn) | – | –
SMILES | mHTT CaM bind | Pf apPOL inh
COc1ccc(C2=N/C(=C\c3ccccc3Cl)C(=O)O2)cc1[N+](=O)[O-] | – | –
Cc1ccc([C@H]2C[C@H](O)[C@@H](n3cc(C4CC4)nn3)CN2CC2CCCCC2)cc1 | 86 | –
O=C(NC1CCCC1)C1CC(c2ccccc2)=NO1 (stereo not drawn) | – | –
CCN1C=C(Cc2cccs2)C2=C(C1)C(c1cccs1)C(C#N)=C(N)O2 (stereo not drawn) | 72 | –
CCCCSc1nnc2c(n1)OC(c1cc3c(cc1[N+](=O)[O-])OCO3)Nc1ccccc1-2 (stereo not drawn) | 77 | –
CCOc1cc(OCC)cc(C(=O)Nc2ccccn2)c1 | – | –
Nc1c(C(=O)Nc2ccc(Br)cc2)sc2nc(-c3ccc4c(c3)OCO4)ccc12 | – | –
CCOc1ccc(Nc2cc(C)nc3ccc(Cl)cc23)cc1 | – | –
CN(C)c1ccc(NC(=O)c2ccc(F)cc2)cc1 | – | –
CC(C)C[C@@H](COc1ccccc1)N1CCN(CCc2ccccc2)CCC1=O | 84.2 | –
CCOc1ccc(N=C2NC(=O)/C(=C\c3ccc(OC)c(OC)c3)S2)cc1 | – | –
CC1(C)CC(=O)c2cnn(-c3nc4ccccc4s3)c2C1 | – | –
CCC(=O)N(C)CC(=O)N1N=C(c2ccccc2F)CC1c1ccccc1 (stereo not drawn) | – | –
Cc1ccc2[nH]c3c(c2c1)CC(NC(=O)Cc1ccccc1C)CC3 (stereo not drawn) | – | –
COc1cc2c(cc1OC)CN(Cc1ccccn1)CC2 | – | –
COc1ccc(C(NC(=O)CCc2ccccc2)c2ccc3cccnc3c2O)cc1OC (stereo not drawn) | 100 | –
O=[N+]([O-])c1cc(C=Nc2c(-c3ccco3)nc3ccccn23)ccc1Br | – | –
COc1cc(C(CCN2CCCC2)c2c(OC)cc(OC)c3c(C)cc(=O)oc23)cc(OC)c1OC (stereo not drawn) | – | –
COCCN=C1Nc2ccccc2NC12CCCN(C(=O)c1cc(-c3ccccc3)n[nH]1)C2 (stereo not drawn) | 67 | –
O=C(C1CCN(c2nnc(-c3ccccc3)o2)CC1)N1CCCCC1 | – | –
CCCCC[C@H](C)N1C[C@H](COCc2ccccc2)Oc2cc(N3CCC[C@H]3CO)ccc2S1(=O)=O | – | –
Cc1nc(C)c(-c2nnc(NC(=O)C3CC(=O)N(c4ccc(F)cc4)C3)o2)s1 (stereo not drawn) | 96.8 | –
COc1ccc(-n2nc3c(c2NC(=O)c2cccc(Br)c2)CS(=O)(=O)C3)cc1 | – | –
COc1ccc(/C=C2\C=C(c3ccccc3)N(c3ccc(N(C)C)cc3)C2=O)cc1 | – | –
CC1=C(n2cnc([N+](=O)[O-])n2)C(c2ccccc2)C(C#N)=C(N)O1 (stereo not drawn) | – | –
SMILES | mHTT CaM bind | Pf apPOL inh
Cn1ccc(CN2CCN(c3ncccn3)CC2)cc1=O | – | –
CCNc1cc(N2CCC(CCC(=O)Nc3ccc(OCC)cc3)CC2)ncn1 | – | –
Cc1ccccc1Nc1nc(-c2c(C)nc3sccn23)cs1 | 56 | –
CCCCOc1ccc(Nc2cc(C)nc3ccc(OC)cc23)cc1 | 61 | –
Cc1ccc(NCN2C(=O)C3CC=C(Cl)CC3C2=O)cc1 (stereo not drawn) | 64 | –
O=C(NCc1ccco1)C(=O)Nc1ccc2c(c1)OCO2 | – | –
O=[N+]([O-])C(Cl)=C1N(c2ccccc2)CCN1c1ccccc1 | – | –
O=C1C(Nc2ccc(Br)cc2)=C(N2CCCCC2)C(=O)c2ccccc21 | 95.4 | –
Cc1ccc(NC(=O)C2CCN(C(=O)c3ccccc3C)CC2)cc1Cl | – | –
COc1cc2c(cc1OC)CN(Cc1ccc(OCc3ccccc3)c(OC)c1)CC2 | 100.2 | –
COc1cc(NC(=O)c2ccccc2)c(OC)cc1NC(=O)COc1ccccc1 | 58.6 | –
Cc1nc2ccccc2n1CC(O)COc1ccc(C(=O)c2ccccc2)cc1 (stereo not drawn) | – | –
O=C(CCc1ccccc1)NC(c1ccccc1)c1ccccc1 | – | –
CSc1ccc(N2CC(c3nnc(NC(=O)c4c(F)cccc4F)o3)CC2=O)cc1 (stereo not drawn) | – | –
CCN(CC)c1cc2c(c3c1ccn3C)C1CCC2C1 (stereo not drawn) | – | –
CCCC(=O)N1CCC2(CCc3ccccc3O2)CC1 | – | –
O=C(c1ccccc1)N1CCC(c2nc(-c3ccc(F)cc3)n[nH]2)CC1 | – | –
O=C1/C(=C/c2ccc(Br)o2)Cc2ccccc21 | – | –
O=c1/c(=C/c2ccc(Cl)c([N+](=O)[O-])c2)sc2nc3ccccc3n12 | – | –

Assay outcomes as filed in PubChem.
